# Compound activity as filed in PubChem BioAssay.
# In the library only some 5.2% were active in any assay of this set; here they are far more common.
# Tau fibril ThT: blocks human tau fibril formation measured by thioflavin T; P10636; recombinant tau K18 P301L, heparin-induced fibrillization, ThT fluorescence; AID 1460; hit rate 2.1% among 270,000; Potency, µM (top dose mostly 57.4 µM), inactives show at the highest dose activity, negative = inhibition, hits mostly inhibitors; also: potency is read from the fitted curve at half-maximal effect; nearly all actives have a fitted effect of over 55% in size
# Target sequence (P10636 561-689 P618L limits assumed): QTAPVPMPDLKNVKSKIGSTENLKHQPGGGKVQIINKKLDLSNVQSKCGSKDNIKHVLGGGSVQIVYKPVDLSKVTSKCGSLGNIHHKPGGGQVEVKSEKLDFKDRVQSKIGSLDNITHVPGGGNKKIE
#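 Heparin-induced (20 uM) aggregation of recombinant human K18 P301L tau, 15 uM unlabeled with 0.24 uM labeled, pH 7 acetate buffer, 6 hr at 37 C with compound. Fibrils quantified by 30 uM ThT fluorescence after 1 hr ambient incubation.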
# Sfp PPTase inh: blocks B. subtilis Sfp PPTase activity; Q9F4F7; Biochemical Sfp PPTase activity, qHTS; Potency, µM, for inactives: largest response in the series, negative = inhibition, most hits filed as inhibitors; hit rate 3.5% among 310,000;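 also: the enzyme is Sfp with the accession as filed and its product quenches rhodamine fluorescence; potency is read from the fitted curve at half-maximal effect; 0% = enzyme reaction without inhibitor and -100% = no enzyme wells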
#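 Compounds were incubated with enzyme (final 15 nM) for 15 min at room temperature before substrate addition started the reaction. Fluorescence at 525 nm excitation, 598 nm emission was recorded immediately and after 30 minutes.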
# Tau fibril FP: blocks human tau fibril formation measured by polarization; K18 P301L tau heparin fibrillization, Alexa594 FP, 6 h; Potency, µM (highest dose often 57.7 µM), for the others: at the highest dose activity, negative = inhibition, usual class: inhibitors; hit rate 0.39% among 280,000; AID 1468; also: potency is read from the fitted curve at half-maximal effect; nearly all actives have a fitted effect of over 55% in size
#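 Read-out: fluorescence polarization of Alexa 594-labeled tau (0.24 uM), 555 nm excitation, 632 nm emission. Mixtures held 15 uM unlabeled K18 P301L, compound and 20 uM heparin, pH 7 acetate buffer, incubated 6 hr at 37 C.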
# Tau fluor cs: counter-screen for tau fibril formation inhibitors. tau K18 P301L (four-repeat tau fragment) Alexa594 fluorescence, heparin fibrillization. Potency, µM (doses to about 57.7 µM), for the others: at the highest dose activity change, negative = decrease. hit rate 0.93% among 280,000; also: potency is read from the fitted curve at half-maximal effect; nearly all actives have a fitted effect of over 55% in size
#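 Human K18 P301L tau (15 uM unlabeled plus 0.24 uM Alexa 594-labeled, final) in 100 mM sodium acetate pH 7 was mixed with compound and 20 uM heparin and incubated 6 hr at 37 C.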
# Coupling enz: inhibits coupling enzyme system, counter-screen for aldolase hits; coupling enzyme system counterscreen, AmpLite Red fluorescence; activity change, negative = inhibition, % at 58.2 µM, hits read low; hit rate 0.67% among 290,000; in the data active = activity change below about -30%
#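 Counterscreen of the coupled detection system alone, without aldolase: glyceraldehyde-3-phosphate coupling enzymes plus AmpLite Red readout. Compounds at 57.5 uM final, 10 min RT preincubation, 20 min RT reaction, fluorescence 525/598 nm.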
# * = called active by the depositor; ? = inconclusive; . = no result given; ! = not confirmed by another sample; [ ] = remark or other dose. Unless noted, calls follow the shape of the dose curve; as a rule, active = well fitted curve in the direction sought with a large enough effect; inconclusive = small, poorly fitted or top-dose-only effect, or another doubt; inactive = no such curve, though single readings can be large; an effect the other way counts as inactive or inconclusive. Unless noted, % is scaled to controls: 0 for no effect and ±100 for the full control effect.
SMILES,Tau fibril ThT,Sfp PPTase inh,Tau fibril FP,Tau fluor cs,Coupling enz
COc1ccc(Cl)cc1NC(=O)CCc1c(C)nc2c(c1C)c(=O)n(C)c(=O)n2C,0%,.,-9%,-13%,.
Cc1cc(Cl)ccc1NS(=O)(=O)c1ccc2c(c1)CC(C)N2C(=O)C1CCC1 (stereo not drawn),-3%,.,-4%,-19%,.
CN=C(NC#N)Nc1ccc(C2=NNC(=O)C[C@@H]2C)cc1,-8%,5%,-7%,-7%,4
Cc1ccc(N/N=C(\Cc2nc3ccccc3[nH]2)c2ccccc2)cc1,?,-9%,-3%,-28%,-5
COc1ccccc1C(=O)Nc1ccc2oc(-c3ccc(F)cc3)nc2c1,?,50µM*,1%,-12%,-3
C=Cc1ccc(Cn2c(C)c(CNCCc3ccc(OCC)cc3)c(C(=O)O)c2C)cc1,-13%,.,9%,-2%,.
Cc1cccc(N=Nc2c(C)c(C#N)c(O)[nH]c2=O)c1,1.1µM*,3%,2%,-20%,3
CCOc1ccc(OCCn2c(=S)[nH]c3ccccc32)cc1,.,-83%,.,.,-1
CCc1ccc(CNC(=O)CN2C(=O)CCn3nc(-c4cn(C)c5ccccc45)cc32)cc1,-2%,.,9%,-22%,.
COc1ccc(CCNC(=O)c2c[nH]n3c(=O)c(Cc4ccccc4Cl)c(C)nc23)cc1OC,-10%,.,4%,-1%,.
Cc1ccc(NC(=O)Cn2c(=O)n(Cc3nc(-c4ccccc4)no3)c(=O)c3cc4c(cc32)OCO4)cc1F,19%,.,?,-17%,.
O=C(Nc1ccc(OC(F)F)cc1)Nc1cccc(C(F)(F)F)c1,-5%,-5%,25µM*,?,-12
Cc1cc(NC(=O)C2CCCN(S(=O)(=O)c3cn(C)cn3)C2)ccc1Br (stereo not drawn),1%,.,7%,-2%,.
O=C(O)c1ccc(NC(=S)NC(=O)c2ccc(-c3ccc(Br)cc3)o2)cc1,.,45µM*,.,.,2
CC1(C)CC(=O)C(C(C2=C(O)CC(C)(C)CC2=O)c2ccc([N+](=O)[O-])cc2)C(=O)C1 (stereo not drawn),?,18µM*,?,-18%,-8
CC(C)C1NC2(C(=O)c3ccccc3C2=O)C2C(=O)N(c3ccc(F)cc3)C(=O)C12 (stereo not drawn),-19%,25µM*,0%,-16%,1
CCN(C(=O)CSc1nc2ccccc2n1CC(=O)NCc1ccc(OC)cc1)c1ccccc1,-13%,.,-3%,-9%,.
O=[N+]([O-])c1ccc(N2CCCC2)cc1N1CCCC1,18µM*,-8%,0%,-18%,-2
Cc1ccccc1N(C)C(=O)c1noc2c1COc1ccccc1-2,8%,.,4%,-16%,.
O=c1oc2ccc(F)cc2cc1-c1nc(-c2cccs2)no1,?,.,2%,?,.
Oc1cccc2c(NC(=S)Nc3ccc(OC(F)F)cc3)cccc12,11µM*,56µM*,?,16µM*[quencher],-48*
Cc1ccc(Cl)cc1-n1ncc2c(Nc3ccc4c(c3)OCCO4)ncnc21,-4%,.,12%,?,.
CCOC(=O)c1c(NC(C)=O)sc2c(O)c(Br)cc(Br)c12,?,35µM*,-1%,-29%,-28
Cc1ccccc1C(=O)n1nc(-c2ccco2)nc1NCc1ccc(Cl)cc1,3%,.,-5%,-18%,.
C=CCSc1nc2c(c(=O)[nH]1)C(c1ccccc1)C(C#N)=C(N)O2 (stereo not drawn),-4%,6%,2%,-7%,11
SMILES,Tau fibril ThT,Sfp PPTase inh,Tau fibril FP,Tau fluor cs,Coupling enz
Cc1cc2c(cc1S(=O)(=O)CCC(=O)N1CCCC(C)C1)OCC(=O)N2 (stereo not drawn),-16%,.,-2%,-15%,.
Cc1ccc(C2C(C(N)=S)=C(N)OC3=C2C(=O)CC(C)(C)C3)cc1 (stereo not drawn),?,3.5µM*,0%,-12%,3
CC(=O)Nc1ccc(-c2csc(NNC(=O)c3ccccc3)n2)cc1,6%,18µM*,-3%,1%,5
O=C(NC(=S)Nc1ccccc1)c1cccs1,.,45µM*,.,.,-4
Cc1cccc(NC(=O)C2CCN(S(=O)(=O)c3ccc4[nH]c5c(c4c3)CCCCC5)CC2)c1,7%,.,-4%,?,.
FC(F)(F)c1ccc(C2[C@H]3CN(Cc4ccc(-c5ccccc5)cc4)[C@H](c4ccccc4)C34CC2(c2cccnc2)C4)cc1 (stereo partly drawn),-2%,13%,-7%,-1%,-4
Cc1cc(C)c2cc(CN(CCN3CCCC3)C(=O)Nc3ccc(F)cc3)c(=O)[nH]c2c1,?,9%,?,-20%,-13
COc1cc(NC(=O)c2cccc3c2C(=O)N(C2CCCCC2)C3)cc(OC)c1,-5%,.,-8%,-23%,.
CC(=O)N1CCC(N(C(=O)Nc2ccc(C)c(F)c2)C(C)C)CC1,13%,.,?,2%,.
N#Cc1c(N)sc(=S)c2c1CCCCC2,13µM*,5µM*,?,?,-33*
COC(=O)COc1ccc(C2Nc3c(Cl)ccc(C(=O)O)c3C3C=CCC32)cc1 (stereo not drawn),?,10µM*,-17%,-28%,-3
CCCCC1=CC2=C(c3ccco3)C(=O)C(C)(OC(=O)c3ccc(OC)cc3)C(=O)C2=CN1CC(C)C (stereo not drawn),-9%[11.5 µM],3.5µM*!,-14%[11.6 µM],-4%[11.6 µM],-22
COc1cccc(C(=O)Nc2sc3c(c2C#N)CCN(C(C)=O)C3)c1,?,40µM*,-8%,-11%,-14
CNc1ncncc1-c1ccccc1CN(C)C,.,7%,.,.,1
COCCn1c(C)cc(C2=NNC(=Nc3ccccc3)SC2)c1C,?,22µM*,-15%,-29%,0
CC(=O)N1CN(Cc2ccccn2)Cc2c1sc1c2CCCC1,?,45µM*,-7%,-5%,-7
Cc1ccc(N=Cc2cc(Br)cc(Cl)c2O)cc1,18µM*,5%,?,-11%,-3
COc1ccc(CCNC(=O)Cn2cc(S(=O)(=O)Cc3ccccc3F)c3ccccc32)cc1OC,-12%,.,4%,-19%,.
CCn1c(SCC(=O)N/N=C/C=C/c2ccco2)nc2ccccc21,?,45µM*,?,-12%,-7
CCc1c(C(C)S(=O)(=O)c2ccc(C)cc2)[nH]c(=O)n1-c1ccc(C)cc1 (stereo not drawn),?,56µM*,-3%,-15%,2
CC1=Nc2ccccc2/C1=C/c1nc(-c2ccc(C)s2)oc1O,2.8µM*,-5%,4%,5µM*[quencher],0
Cc1ccsc1C1C(C#N)=C(N)OC2=C1C(=O)CCC2 (stereo not drawn),-7%,56µM*,-1%,-1%,-30
